PubChem BioAssay (NCI)
About 83,000 compounds went through this panel and 20% of them were active in at least one assay; those are over-represented in the sample as a whole.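 The endpoint reported here, percent growth, reads 100 for growth as untreated, 0 for no net growth and -100 for all cells dead.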 Activity calls are given as the source filed them. How the source made its calls: active means growth percent below 10; inactive means the rest.

Columns and labels:
Experiment in all cases: NCI-60 one-dose screen, 48 h (100 = growth as untreated, 0 = no growth, -100 = all killed)
Conditions in all cases: 10 µM unless noted
[1] = tested on: NCI-H23 lung
[2] = tested on: NCI-H226 lung
[3] = tested on: NCI-H322M lung
[4] = tested on: HOP-62 NSCLC
[5] = tested on: NCI-H460 lung
[6] = tested on: HOP-92 NSCLC
[7] = tested on: NCI-H522 lung
[8] = tested on: A549/ATCC NSCLC
[9] = tested on: 786-0 renal
[10] = tested on: COLO 205 colon
[11] = tested on: DU-145 prostate
[12] = tested on: K-562 leukemia
[13] = tested on: MALME-3M melanoma
[14] = tested on: MDA-MB-231 breast
[15] = tested on: RXF 393 renal
[16] = tested on: SF-268 CNS
[17] = tested on: SF-295 CNS
[18] = tested on: SF-539 CNS
[19] = tested on: UACC-257 melanoma
[20] = tested on: M14 melanoma

Measured: growth

COc1ccc(Nc2nc(SC)nc(-c3cccc([N+](=O)[O-])c3)c2C#N)cc1
inactive: [1] 73.6% | [2] 18.3% | [3] 65.8% | [4] 44.5% | [5] 30.4% | [6] 61.3% | [7] 80.8% | [8] 31.4% | [9] 21.8% | [10] 81.5% | [11] 80.6% | [12] 93.6% | [13] 61.7% | [14] 45.1% | [15] 60% | [16] 71.6% | [17] 69.3% | [18] 69% | [19] 89.5% | [20] 74.9%

CCN=C1C=CC(=C(c2ccc(N)cc2)c2ccc(N(CC)CC)c(C)c2)C=C1
active: [1] -14.9% | [2] -30.9% | [3] 3.81% | [4] 9.19% | [5] -53.9% | [6] -40.5% | [7] -5.45% | [9] -47.2% | [10] -43.1% | [11] -20.6% | [12] 3.56% | [13] -31% | [14] -17.6% | [15] -16.7% | [16] 4.51% | [17] -19.1% | [18] -31.2% | [19] -0.947% | [20] -42.1%
inactive: [8] 10.3%

COc1cccc(/C=C2\SC(=Nc3ccc(NC(C)=O)cc3)NC2=O)c1OC
inactive: [1] 92.2% | [2] 103% | [3] 94.3% | [4] 92.3% | [5] 99.7% | [6] 55.3% | [7] 89.2% | [8] 96% | [9] 67.9% | [10] 111% | [11] 85.1% | [12] 101% | [13] 107% | [14] 102% | [15] 83.1% | [16] 99% | [17] 81.3% | [18] 94.4% | [19] 100% | [20] 98.1%

O=C1Nc2c(ccc(Cl)c2Cl)/C1=C\c1cc(C(F)(F)F)cc(C(F)(F)F)c1
inactive: [1] 13.3% | [2] 24.5% | [3] 74.1% | [4] 20.2% | [7] 22.3% | [8] 26% | [11] 24.8% | [15] 21.8% | [19] 25%
active: [5] -18% | [6] -22.6% | [9] -11.2% | [10] -74.9% | [12] 0.912% | [13] -55.5% | [14] -17.4% | [16] 9.57% | [17] 5.61% | [18] -11.3% | [20] -18.2%

COc1cccc(-c2nc3sccn3c2-c2ccnc(NCCNS(=O)(=O)c3ccc(F)cc3)c2)c1
inactive: [1] 27.2% | [2] 24% | [3] 58.6% | [4] 43.7% | [5] 21.4% | [6] 41% | [7] 32.3% | [8] 22.7% | [9] 41.6% | [10] 23.4% | [11] 26.3% | [12] 13.4% | [13] 42.7% | [14] 55.6% | [15] 42.2% | [16] 34.7% | [17] 14.5% | [18] 55.5% | [19] 40% | [20] 23.9%

C[n+]1ccccc1/C=C/c1ccc2cccc(O)c2n1
active: [8] 9.6%
inactive: [1] 103% | [2] 86.8% | [3] 136% | [4] 91.1% | [5] 102% | [6] 106% | [7] 99.8% | [9] 104% | [10] 63.3% | [11] 102% | [12] 102% | [13] 146% | [14] 93.3% | [15] 48.4% | [16] 97.1% | [17] 109% | [18] 109% | [19] 97.5% | [20] 103%

COc1ccc(CCNc2nc3c(c(=O)n(Cc4ccc(Br)cc4)c(=O)n3C)n2C)cc1OC
inactive: [1] 84.1% | [2] 86.6% | [3] 93.8% | [4] 113% | [5] 96.9% | [6] 92.8% | [7] 84.2% | [8] 90% | [9] 102% | [10] 103% | [11] 107% | [12] 69.8% | [13] 87.2% | [14] 81.9% | [15] 120% | [16] 92.6% | [17] 89.1% | [18] 88.5% | [19] 92.4% | [20] 101%

N#C/C(=C\c1ccc(-c2cc(C(F)(F)F)ccc2Cl)o1)c1nc(-c2ccco2)cs1
inactive: [1] 93.7% | [2] 96.2% | [3] 103% | [4] 96.1% | [5] 102% | [6] 101% | [7] 85.3% | [8] 108% | [9] 104% | [10] 119% | [11] 108% | [12] 89.3% | [13] 106% | [14] 93.1% | [15] 112% | [16] 99.7% | [17] 101% | [18] 99.3% | [19] 112% | [20] 99.4%

Cn1c(=O)c2c(nc3n(-c4ccc(Cl)cc4Cl)c(Sc4nc(-c5ccccc5)c(C#N)c(=O)[nH]4)cn23)n(C)c1=O
inactive: [1] 65% | [2] 56.4% | [3] 26.4% | [4] 54.8% | [5] 13.9% | [6] 34.4% | [7] 59.6% | [8] 20.9% | [9] 15.1% | [10] 71.8% | [11] 50.5% | [12] 84% | [13] 45.2% | [14] 27.7% | [15] 59.1% | [16] 61.9% | [17] 44.4% | [18] 30.6% | [19] 99.9% | [20] 84%

COc1cc(-c2nc3ccccc3[nH]2)ccc1OCc1nnc(-c2ccc(CC(C)C)cc2)o1
inactive: [1] 91.1% | [2] 87.7% | [3] 93.8% | [4] 93.4% | [5] 98.8% | [6] 79.7% | [7] 93.5% | [8] 84.2% | [9] 93.7% | [10] 101% | [11] 94% | [12] 76% | [13] 89.9% | [14] 93.4% | [15] 71.2% | [16] 99.9% | [17] 99.3% | [18] 105% | [19] 104% | [20] 98.3%

COc1ccc(-c2cc(C(=O)N=Nc3c(O)[nH]c4ccc(Br)cc34)no2)cc1
inactive: [1] 87% | [2] 86.3% | [3] 99% | [4] 90.5% | [5] 101% | [6] 96.7% | [7] 83.2% | [8] 103% | [9] 105% | [10] 114% | [11] 105% | [12] 96.5% | [13] 92.4% | [14] 92.8% | [15] 107% | [16] 99.4% | [17] 103% | [18] 95.9% | [19] 112% | [20] 98.9%

CCCN1CCN(c2ccc3nc(-c4ccc5nc(-c6ccc(OCC)cc6)[nH]c5c4)[nH]c3c2)CC1
active: [5] -76.8% | [7] -3.11% | [8] -71.4% | [10] -32% | [12] -47.4% | [13] 0.636% | [15] -31.3% | [20] -27.2%
inactive: [1] 19.5% | [2] 65.1% | [3] 60.6% | [4] 55.7% | [6] 39.3% | [9] 16.3% | [11] 21.2% | [14] 84.8% | [16] 68.6% | [17] 41.4% | [18] 58.3% | [19] 39.7%

C(=N/Nc1ncc(-c2cc3cc(-c4ccccc4)ccc3o2)s1)/c1cccs1
active: [5] 7.38%
inactive: [1] 99.9% | [2] 104% | [3] 33.8% | [4] 118% | [6] 105% | [7] 86.1% | [8] 13.3% | [9] 101% | [10] 72.4% | [11] 97.2% | [12] 96.6% | [13] 97.8% | [14] 109% | [15] 129% | [16] 102% | [17] 98.1% | [18] 99.6% | [19] 102% | [20] 111%

O=C(/C=C/c1cc(CN2CCOCC2)c(O)c2ncccc12)c1cc(CN2CCOCC2)c(O)c2ncccc12
active: [5] 9.34% | [6] -4.72% | [8] 2.72% | [19] -6.41%
inactive: [1] 30.5% | [2] 34.6% | [3] 45.5% | [4] 16% | [7] 14.4% | [9] 24.6% | [10] 30.2% | [11] 26.9% | [12] 10.4% | [13] 38.9% | [14] 30.6% | [15] 35.3% | [16] 30.2% | [17] 14.7% | [18] 15% | [20] 31.3%

COC(=O)[C@]12CCC(C)(C)C[C@H]1[C@H]1C(=O)C[C@@H]3[C@@]4(C)c5c([nH]c6ccccc6c5=O)C(C)(C)[C@@H]4CC[C@@]3(C)[C@]1(C)CC2
inactive: [1] 65.8% | [2] 65.7% | [3] 90.4% | [4] 85.5% | [5] 66.8% | [6] 85.8% | [7] 45.1% | [8] 34.8% | [9] 86.3% | [10] 77.5% | [11] 86.5% | [12] 18.9% | [13] 88.1% | [14] 86.4% | [15] 65.7% | [16] 82% | [17] 35.6% | [18] 92.1% | [19] 57.4% | [20] 29%

CCN1CCC2(CC1)NC(=O)c1c(c3ccc(Cl)c(Cl)c3n1C)C2C#N (stereo not given)
inactive: [1] 70% | [2] 72% | [3] 57% | [4] 62% | [5] 54.6% | [6] 40.5% | [7] 61.5% | [8] 52.1% | [9] 63.7% | [11] 72.7% | [12] 23.3% | [14] 60.5% | [15] 76.6% | [16] 51.4% | [17] 70.8% | [18] 52%
active: [10] -31.4% | [13] -6.1% | [19] -5.12% | [20] -38.5%
